One sequence from PMC7862700, “An all-to-all approach to the identification of sequence-specific readers for epigenetic DNA modifications on cytosine” can be followed below.

Experiment in all cases: DAPPL (digital affinity profiling via proximity ligation, sequencing); 10 mM Tris-HCl pH 7.5, 50 mM NaCl, 1 mM DTT, 4% glycerol, room temperature, 30 min; GST-TFs on glutathione beads, 16-mer random dsDNA library, 0.1% formaldehyde crosslink after washing; high values mean tight binding
The target of assay [1] is T1, FEV (Homo sapiens, UniProt Q99581 1-238).
T1 sequence: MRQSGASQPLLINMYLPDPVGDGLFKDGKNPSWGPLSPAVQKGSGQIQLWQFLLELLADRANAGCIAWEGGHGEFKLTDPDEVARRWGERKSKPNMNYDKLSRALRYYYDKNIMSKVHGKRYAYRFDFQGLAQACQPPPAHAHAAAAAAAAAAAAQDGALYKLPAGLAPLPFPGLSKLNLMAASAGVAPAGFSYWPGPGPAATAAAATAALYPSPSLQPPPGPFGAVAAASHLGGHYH
To be noted: protein: recombinant; tags: N-terminal GST; dsDNA, one strand shown. The method in brief: (§1)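 Binding signal is each hexamer's read frequency for a factor divided by its frequency in the tag-only sample. The factors were GST-fused human transcription factors from yeast, captured on glutathione beads, DNA-barcoded and pooled with that sample. Pools were incubated with 200 nmole of a random double-stranded 16-mer DNA library in Tris/NaCl/DTT/glycerol buffer at room temperature for 30 min, then washed, crosslinked with 0.1% formaldehyde, proximity-ligated with BsaI/T4 ligase (1 h, 37 °C), PCR-amplified and sequenced on an Illumina NextSeq500.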

Assay [2] deals with ETV5 (Homo sapiens, UniProt P41161 1-510). To be noted: protein: recombinant; tags: N-terminal GST; dsDNA, one strand shown. An outline of the steps:
as §1

The target in assay [3] is HSF1 (Homo sapiens, UniProt Q00613 1-529). Conditions: protein: recombinant; tags: N-terminal GST; chain copies: 3; dsDNA, one strand shown. An outline of the steps: as §1
The target in assay [4] is T2, SPIC (Homo sapiens, UniProt Q8N5J4 1-248).
T2 sequence: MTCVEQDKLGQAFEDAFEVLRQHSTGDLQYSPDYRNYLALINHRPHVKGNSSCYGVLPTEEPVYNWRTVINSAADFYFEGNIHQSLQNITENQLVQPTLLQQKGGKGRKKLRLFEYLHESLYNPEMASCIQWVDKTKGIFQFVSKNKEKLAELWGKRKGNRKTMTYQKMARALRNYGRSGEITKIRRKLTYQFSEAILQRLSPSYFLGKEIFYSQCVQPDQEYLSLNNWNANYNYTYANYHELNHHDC
Conditions: protein: recombinant; tags: N-terminal GST; dsDNA, one strand shown. The method in brief:
as §1

The target of assay [5] is ELF4 (Homo sapiens, UniProt Q99607 1-663). Conditions: protein: recombinant; tags: N-terminal GST; dsDNA, one strand shown. An outline of the steps:
as §1

Assay [6] concerns the target T3, ELK4 (Homo sapiens, UniProt P28324-2 1-405).
T3 sequence: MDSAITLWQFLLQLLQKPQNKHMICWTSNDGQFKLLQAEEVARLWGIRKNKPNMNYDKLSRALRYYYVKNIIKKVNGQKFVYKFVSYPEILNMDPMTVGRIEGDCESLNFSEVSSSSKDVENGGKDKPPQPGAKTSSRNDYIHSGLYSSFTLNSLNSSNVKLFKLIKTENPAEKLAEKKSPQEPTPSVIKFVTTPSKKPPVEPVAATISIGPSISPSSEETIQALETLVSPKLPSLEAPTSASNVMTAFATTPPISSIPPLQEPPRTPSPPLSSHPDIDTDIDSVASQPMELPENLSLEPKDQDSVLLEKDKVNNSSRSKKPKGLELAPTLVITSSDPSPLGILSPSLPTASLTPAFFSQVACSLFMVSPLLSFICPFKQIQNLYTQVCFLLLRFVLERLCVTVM
To be noted: protein: recombinant; tags: N-terminal GST; dsDNA, one strand shown. An outline of the steps: as §1

Assay [7] concerns the target T4, ETV2 (Homo sapiens, UniProt O00321 1-342).
T4 sequence: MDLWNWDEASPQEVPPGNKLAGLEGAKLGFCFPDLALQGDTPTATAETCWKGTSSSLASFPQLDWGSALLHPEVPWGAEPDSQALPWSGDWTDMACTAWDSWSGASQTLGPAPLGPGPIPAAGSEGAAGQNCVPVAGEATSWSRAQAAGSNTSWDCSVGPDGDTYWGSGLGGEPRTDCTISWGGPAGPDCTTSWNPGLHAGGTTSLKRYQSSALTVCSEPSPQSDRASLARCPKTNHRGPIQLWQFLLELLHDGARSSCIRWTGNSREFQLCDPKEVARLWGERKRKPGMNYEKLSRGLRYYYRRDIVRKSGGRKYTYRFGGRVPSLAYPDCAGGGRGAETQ
Conditions: protein: recombinant; tags: N-terminal GST; dsDNA, one strand shown. An outline of the steps:
as §1

Assay [8] concerns the target T5, ELF3 (Homo sapiens, UniProt P78545 1-371).
T5 sequence: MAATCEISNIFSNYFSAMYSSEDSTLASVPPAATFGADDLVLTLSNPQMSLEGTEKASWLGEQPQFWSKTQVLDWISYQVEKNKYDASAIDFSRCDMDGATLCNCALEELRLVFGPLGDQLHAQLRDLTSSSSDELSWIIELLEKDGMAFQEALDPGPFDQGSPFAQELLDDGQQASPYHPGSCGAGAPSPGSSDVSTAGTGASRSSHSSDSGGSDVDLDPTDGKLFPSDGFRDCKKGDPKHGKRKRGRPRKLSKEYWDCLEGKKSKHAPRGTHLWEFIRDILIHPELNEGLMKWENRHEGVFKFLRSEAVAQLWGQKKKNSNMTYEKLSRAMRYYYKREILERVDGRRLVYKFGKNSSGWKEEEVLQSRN
Conditions: protein: recombinant; tags: N-terminal GST; dsDNA, one strand shown. The method in brief:
as §1

The target of assay [9] is CRX (Homo sapiens, UniProt O43186 1-299). Conditions: protein: recombinant; tags: N-terminal GST; dsDNA, one strand shown. An outline of the steps: as §1
Assay [10] concerns the target ETV1 (Homo sapiens, UniProt P50549 1-477). To be noted: protein: recombinant; tags: N-terminal GST; dsDNA, one strand shown. An outline of the steps:
as §1

Assay [11] deals with T6, ERF (Homo sapiens, UniProt P50548 1-548).
T6 sequence: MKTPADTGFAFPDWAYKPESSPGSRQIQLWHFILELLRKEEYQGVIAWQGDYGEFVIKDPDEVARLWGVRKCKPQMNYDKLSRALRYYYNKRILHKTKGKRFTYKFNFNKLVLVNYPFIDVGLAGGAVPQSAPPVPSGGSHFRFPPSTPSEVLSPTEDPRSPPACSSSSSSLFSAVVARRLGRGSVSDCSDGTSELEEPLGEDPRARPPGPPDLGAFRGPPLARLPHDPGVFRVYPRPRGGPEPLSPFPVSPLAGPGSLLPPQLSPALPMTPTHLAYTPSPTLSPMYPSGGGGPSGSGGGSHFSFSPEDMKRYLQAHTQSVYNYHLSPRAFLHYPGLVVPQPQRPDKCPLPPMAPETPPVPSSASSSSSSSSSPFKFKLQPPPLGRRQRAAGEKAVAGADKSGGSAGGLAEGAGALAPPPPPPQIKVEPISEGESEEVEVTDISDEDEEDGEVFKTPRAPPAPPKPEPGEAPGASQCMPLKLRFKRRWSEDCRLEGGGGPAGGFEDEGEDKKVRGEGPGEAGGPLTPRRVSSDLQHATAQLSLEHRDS
Conditions: protein: recombinant; tags: N-terminal GST; dsDNA, one strand shown. An outline of the steps: as §1

In assay [12] the target is T7, ETV3L (Homo sapiens, UniProt Q6ZN32 1-361).
T7 sequence: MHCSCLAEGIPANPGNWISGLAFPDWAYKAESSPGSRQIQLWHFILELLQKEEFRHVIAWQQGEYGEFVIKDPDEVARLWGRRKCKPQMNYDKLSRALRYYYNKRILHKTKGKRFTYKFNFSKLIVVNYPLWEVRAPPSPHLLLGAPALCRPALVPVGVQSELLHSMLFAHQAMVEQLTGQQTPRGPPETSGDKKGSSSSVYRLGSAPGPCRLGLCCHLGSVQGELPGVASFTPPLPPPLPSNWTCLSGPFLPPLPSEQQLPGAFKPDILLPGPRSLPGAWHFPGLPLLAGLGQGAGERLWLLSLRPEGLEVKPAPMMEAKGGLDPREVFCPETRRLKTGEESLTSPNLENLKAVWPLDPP
To be noted: protein: recombinant; tags: N-terminal GST; dsDNA, one strand shown. The method in brief:
as §1

Assay [13] concerns the target T8, ETS2 (Homo sapiens, UniProt P15036 1-469).
T8 sequence: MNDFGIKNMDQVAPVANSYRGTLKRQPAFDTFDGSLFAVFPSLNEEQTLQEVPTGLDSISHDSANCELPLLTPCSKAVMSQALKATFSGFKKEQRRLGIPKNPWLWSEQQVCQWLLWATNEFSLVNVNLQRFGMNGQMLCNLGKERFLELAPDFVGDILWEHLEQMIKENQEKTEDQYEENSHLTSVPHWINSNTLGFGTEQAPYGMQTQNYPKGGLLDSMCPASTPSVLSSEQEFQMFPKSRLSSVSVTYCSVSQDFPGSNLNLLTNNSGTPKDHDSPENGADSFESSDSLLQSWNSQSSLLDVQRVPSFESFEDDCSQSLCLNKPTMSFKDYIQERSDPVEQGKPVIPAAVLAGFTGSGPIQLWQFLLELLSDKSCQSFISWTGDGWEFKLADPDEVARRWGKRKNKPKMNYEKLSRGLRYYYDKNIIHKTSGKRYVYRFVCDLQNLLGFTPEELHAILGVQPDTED
To be noted: protein: recombinant; tags: N-terminal GST; dsDNA, one strand shown. The method in brief:
as §1

Assay [14] deals with T9, SPDEF (Homo sapiens, UniProt O95238 1-335).
T9 sequence: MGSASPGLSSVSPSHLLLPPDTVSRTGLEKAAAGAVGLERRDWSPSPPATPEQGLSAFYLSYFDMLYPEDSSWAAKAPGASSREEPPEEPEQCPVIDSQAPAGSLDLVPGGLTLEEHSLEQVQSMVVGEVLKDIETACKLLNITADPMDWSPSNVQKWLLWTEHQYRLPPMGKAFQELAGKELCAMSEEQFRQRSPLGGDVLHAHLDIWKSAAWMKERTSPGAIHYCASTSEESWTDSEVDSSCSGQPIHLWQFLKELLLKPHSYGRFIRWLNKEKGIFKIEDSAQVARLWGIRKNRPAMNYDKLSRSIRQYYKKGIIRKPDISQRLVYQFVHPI
To be noted: protein: recombinant; tags: N-terminal GST; dsDNA, one strand shown. An outline of the steps: as §1

Assay [15] has as its target T10, ETV7 (Homo sapiens, UniProt Q9Y603 1-341).
T10 sequence: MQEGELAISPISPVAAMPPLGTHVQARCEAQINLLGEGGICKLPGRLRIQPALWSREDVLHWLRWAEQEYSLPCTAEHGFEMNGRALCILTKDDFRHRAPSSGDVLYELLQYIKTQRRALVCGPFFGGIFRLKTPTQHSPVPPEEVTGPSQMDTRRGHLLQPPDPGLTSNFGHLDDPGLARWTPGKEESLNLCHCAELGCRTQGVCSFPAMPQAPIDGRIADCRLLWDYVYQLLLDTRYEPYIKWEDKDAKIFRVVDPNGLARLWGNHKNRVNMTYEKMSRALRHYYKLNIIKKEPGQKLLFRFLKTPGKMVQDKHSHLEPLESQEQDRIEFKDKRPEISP
To be noted: protein: recombinant; tags: N-terminal GST; dsDNA, one strand shown. An outline of the steps: as §1

Assay [16] deals with T11, ELF5 (Homo sapiens, UniProt Q9UKW6-2 1-255).
T11 sequence: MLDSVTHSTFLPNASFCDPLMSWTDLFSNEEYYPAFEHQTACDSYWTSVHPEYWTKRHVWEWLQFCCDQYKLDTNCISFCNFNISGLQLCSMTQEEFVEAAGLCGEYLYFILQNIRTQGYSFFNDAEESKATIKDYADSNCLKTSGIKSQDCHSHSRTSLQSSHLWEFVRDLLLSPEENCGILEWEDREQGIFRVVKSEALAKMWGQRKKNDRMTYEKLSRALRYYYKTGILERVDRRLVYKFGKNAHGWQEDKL
Conditions: protein: recombinant; tags: N-terminal GST; dsDNA, one strand shown. The method in brief: as §1

The target in assay [17] is T12, ETV3 (Homo sapiens, UniProt P41162-2 1-143).
T12 sequence: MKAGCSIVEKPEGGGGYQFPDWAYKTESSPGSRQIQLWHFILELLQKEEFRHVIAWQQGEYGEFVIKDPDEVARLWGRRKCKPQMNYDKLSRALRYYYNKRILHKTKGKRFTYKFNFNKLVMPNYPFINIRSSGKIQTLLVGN
Conditions: protein: recombinant; tags: N-terminal GST; dsDNA, one strand shown. An outline of the steps:
as §1

The target in assay [18] is ETV6 (Homo sapiens, UniProt P41212 1-452). To be noted: protein: recombinant; tags: N-terminal GST; dsDNA, one strand shown. An outline of the steps: as §1
ETV6, sequence (P41212 whole entry): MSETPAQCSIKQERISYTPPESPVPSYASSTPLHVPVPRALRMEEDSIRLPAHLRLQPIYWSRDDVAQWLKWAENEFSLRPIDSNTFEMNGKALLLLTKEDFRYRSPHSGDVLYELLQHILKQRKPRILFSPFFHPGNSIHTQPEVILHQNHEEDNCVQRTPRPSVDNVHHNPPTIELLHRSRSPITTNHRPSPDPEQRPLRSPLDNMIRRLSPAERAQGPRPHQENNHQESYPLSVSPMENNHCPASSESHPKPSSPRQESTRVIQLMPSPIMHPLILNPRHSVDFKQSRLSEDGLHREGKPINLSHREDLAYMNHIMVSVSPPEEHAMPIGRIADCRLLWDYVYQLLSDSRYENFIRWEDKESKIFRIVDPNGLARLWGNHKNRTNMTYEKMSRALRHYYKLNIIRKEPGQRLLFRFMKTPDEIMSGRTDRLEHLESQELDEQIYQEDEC

HSF1, sequence (Q00613 whole entry): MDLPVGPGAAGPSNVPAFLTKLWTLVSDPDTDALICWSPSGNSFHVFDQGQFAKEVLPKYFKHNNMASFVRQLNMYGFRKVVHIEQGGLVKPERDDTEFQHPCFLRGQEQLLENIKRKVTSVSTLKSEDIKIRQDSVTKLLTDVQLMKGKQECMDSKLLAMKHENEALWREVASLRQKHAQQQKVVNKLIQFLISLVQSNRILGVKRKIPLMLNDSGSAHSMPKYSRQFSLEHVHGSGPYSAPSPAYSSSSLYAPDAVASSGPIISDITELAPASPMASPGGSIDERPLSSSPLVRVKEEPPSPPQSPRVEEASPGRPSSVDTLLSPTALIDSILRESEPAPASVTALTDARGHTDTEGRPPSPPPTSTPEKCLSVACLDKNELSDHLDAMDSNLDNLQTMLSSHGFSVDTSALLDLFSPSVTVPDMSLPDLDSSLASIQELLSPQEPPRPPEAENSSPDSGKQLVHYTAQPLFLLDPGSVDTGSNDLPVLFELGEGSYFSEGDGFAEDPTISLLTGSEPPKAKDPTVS
CRX, sequence (O43186 whole entry): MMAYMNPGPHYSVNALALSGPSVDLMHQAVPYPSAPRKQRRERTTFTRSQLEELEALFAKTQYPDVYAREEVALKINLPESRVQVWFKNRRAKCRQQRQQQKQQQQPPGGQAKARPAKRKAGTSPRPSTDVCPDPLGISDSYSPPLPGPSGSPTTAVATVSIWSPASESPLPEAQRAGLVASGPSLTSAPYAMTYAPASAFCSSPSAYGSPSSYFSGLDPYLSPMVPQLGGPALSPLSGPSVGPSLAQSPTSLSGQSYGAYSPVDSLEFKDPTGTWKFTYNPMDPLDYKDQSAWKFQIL
ETV1, sequence (P50549 whole entry): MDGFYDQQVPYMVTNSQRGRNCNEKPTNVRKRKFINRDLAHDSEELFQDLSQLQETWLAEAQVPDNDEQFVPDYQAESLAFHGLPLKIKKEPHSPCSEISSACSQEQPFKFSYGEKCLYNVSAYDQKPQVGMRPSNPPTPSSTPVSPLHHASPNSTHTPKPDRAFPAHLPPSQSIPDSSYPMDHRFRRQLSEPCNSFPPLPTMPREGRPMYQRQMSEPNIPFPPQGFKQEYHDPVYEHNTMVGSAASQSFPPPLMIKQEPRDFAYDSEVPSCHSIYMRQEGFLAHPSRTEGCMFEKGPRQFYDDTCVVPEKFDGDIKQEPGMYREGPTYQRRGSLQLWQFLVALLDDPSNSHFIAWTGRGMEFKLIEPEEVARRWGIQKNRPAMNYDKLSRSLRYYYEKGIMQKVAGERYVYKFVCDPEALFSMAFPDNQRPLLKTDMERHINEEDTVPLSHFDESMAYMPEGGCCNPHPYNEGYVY
ETV5, sequence (P41161 whole entry): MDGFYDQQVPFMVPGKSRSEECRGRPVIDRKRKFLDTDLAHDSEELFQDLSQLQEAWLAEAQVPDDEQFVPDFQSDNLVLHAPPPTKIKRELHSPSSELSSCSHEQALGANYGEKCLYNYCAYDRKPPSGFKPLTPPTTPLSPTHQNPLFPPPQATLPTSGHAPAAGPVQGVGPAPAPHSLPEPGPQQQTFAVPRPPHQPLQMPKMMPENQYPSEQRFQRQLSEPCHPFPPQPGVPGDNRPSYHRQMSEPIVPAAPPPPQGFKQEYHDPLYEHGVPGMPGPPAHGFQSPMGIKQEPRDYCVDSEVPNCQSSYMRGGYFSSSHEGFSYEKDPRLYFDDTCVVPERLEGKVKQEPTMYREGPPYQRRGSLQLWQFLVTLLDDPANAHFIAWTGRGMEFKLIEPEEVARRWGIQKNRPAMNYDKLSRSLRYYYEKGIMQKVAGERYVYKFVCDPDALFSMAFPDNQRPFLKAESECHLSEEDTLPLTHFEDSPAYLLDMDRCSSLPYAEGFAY
ELF4, sequence (Q99607 whole entry): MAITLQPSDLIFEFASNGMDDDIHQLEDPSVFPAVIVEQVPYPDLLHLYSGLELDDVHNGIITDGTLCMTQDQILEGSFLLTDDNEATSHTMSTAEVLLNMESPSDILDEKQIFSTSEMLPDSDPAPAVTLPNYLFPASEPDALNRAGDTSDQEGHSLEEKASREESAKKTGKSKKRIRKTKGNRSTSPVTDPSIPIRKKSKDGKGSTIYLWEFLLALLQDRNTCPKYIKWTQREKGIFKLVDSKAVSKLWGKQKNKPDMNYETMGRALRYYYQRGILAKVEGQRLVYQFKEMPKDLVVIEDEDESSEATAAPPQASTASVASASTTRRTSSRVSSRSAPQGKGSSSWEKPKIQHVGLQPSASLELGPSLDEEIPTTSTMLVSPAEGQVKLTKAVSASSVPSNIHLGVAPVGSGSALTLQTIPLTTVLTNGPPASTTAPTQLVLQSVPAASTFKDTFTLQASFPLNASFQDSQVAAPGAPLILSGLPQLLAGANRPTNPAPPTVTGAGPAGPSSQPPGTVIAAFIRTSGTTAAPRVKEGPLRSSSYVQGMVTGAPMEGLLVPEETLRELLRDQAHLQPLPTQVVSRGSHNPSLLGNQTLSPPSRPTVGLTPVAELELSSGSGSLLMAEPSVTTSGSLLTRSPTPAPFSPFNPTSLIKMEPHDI

ATCTAT: the binding signal in assay [1] was 1.08 fold enrichment (6-mer frequency, TF over GST control); in assay [2], 1.15 fold enrichment (6-mer frequency, TF over GST control); in assay [3], 1.32 fold enrichment (6-mer frequency, TF over GST control); in [4] it was 1.27 fold enrichment (6-mer frequency, TF over GST control); in [5], 1.21 fold enrichment (6-mer frequency, TF over GST control); in assay [6], 1.18 fold enrichment (6-mer frequency, TF over GST control). Further, the binding signal in assay [7] was 1.13 fold enrichment (6-mer frequency, TF over GST control); in assay [8] it was 1.23 fold enrichment (6-mer frequency, TF over GST control); in [9], 1.42 fold enrichment (6-mer frequency, TF over GST control); in assay [10], 1.16 fold enrichment (6-mer frequency, TF over GST control); in [11], 1.12 fold enrichment (6-mer frequency, TF over GST control); in assay [12], 1.07 fold enrichment (6-mer frequency, TF over GST control). Besides, the binding signal in assay [13] was 1.15 fold enrichment (6-mer frequency, TF over GST control); in [14], 1.17 fold enrichment (6-mer frequency, TF over GST control); in assay [15], 1.18 fold enrichment (6-mer frequency, TF over GST control); in [16], 1.05 fold enrichment (6-mer frequency, TF over GST control); in assay [17], 1.12 fold enrichment (6-mer frequency, TF over GST control); in assay [18] it was 1.14 fold enrichment (6-mer frequency, TF over GST control).
